Bioassay records as filed in PubChem.
The list is not random: actives were taken first. Their share in the collection is about 3.8%.
MBNL1 CUG block = blocks human MBNL1 binding to CUG repeat RNA. TR-FRET MBNL1-His/biotin-(CUG)12 binding, 665/545 ratio. Potency, µM (series often up to 57.5 µM), actives largely listed as inhibitors. 280,000 tested, 0.036% active. AID 2675; active = well fitted inhibition curve with a large enough effect in the signal ratio, with a control signal flat, not every such curve was filed as active; inconclusive = small, poorly fitted or top-dose-only effect, or effect the other way, or a change in a side signal; inactive = no such curve, though single readings can be large or run the other way; the % refers to the signal ratio
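TR-FRET readout: Ex 340 nm, 665/545 nm emission ratio, normalized to buffer-only (basal) and MBNL1-(CUG)12 controls. Complex of MBNL1-His with Biotin-(CUG)12, compounds 92 nM–58 uM, incubated 60 min at room temperature.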
CBFb RUNX1 block = inhibitors of human CBF-beta and RUNX1 interaction. Q01196+Q13951. AlphaScreen CBFb-His/RUNX1-biotin binding, biochemical. Potency, µM (highest dose often 59.8 µM), hits mostly inhibitors. 230,000 tested, under 10 active
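Room-temperature protein-protein interaction test with 30 nM each of His-tagged CBF-beta and biotinylated RUNX1, 15 min with compound, then 90 min with nickel plus streptavidin beads. Signal read in AlphaScreen mode.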
KCNH2 3.1 inh = blocks the human KCNH2 3.1 channel isoform; activity change, % (tested at about 1.8 µM); 340,000 tested, 0.95% active; U2OS KCNH2 3.1, thallium flux FluxOr; stronger effect = lower value;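 active = maximum activity change below -70%; inconclusive = maximum activity change from -70% to -50%; inactive = maximum activity change above -50%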;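 note: thallium influx rate constant from kinetic fluorescence after stimulation buffer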
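U2OS cells transduced with KCNH2 3.1 mutant virus (1.77 x 10^8 /mL, 4 h), plated overnight at 37 C, loaded 45 min with FluxOr dye plus Red40 quencher. Thallium flux rate constant from kinetic reads after stimulation buffer, normalised to controls.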
VDR inh = vitamin D3 receptor (human) inhibition; P11473; VDR-SRC2-3 peptide fluorescence polarization, 2 h; Potency, µM, hits mostly inhibitors; 400,000 tested, 0.93% active; AID 504847
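VDR–SRC2-3 interaction, FP format. Cmpds 23 nl via pintool, brief spin, 2 h ambient incubation.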
hERG WT inh = blocks the wildtype human KCNH2 potassium channel; Q12809; U2OS, BacMam KCNH2, thallium flux FluxOr; stronger effect = lower value; activity change, % at 1.84 µM; 340,000 tested, 0.37% active; AID 720551;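 active = maximum activity change below -70%; inconclusive = maximum activity change between -70% and -50%; inactive = maximum activity change above -50%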
Target sequence (Q12809 whole entry, looked up): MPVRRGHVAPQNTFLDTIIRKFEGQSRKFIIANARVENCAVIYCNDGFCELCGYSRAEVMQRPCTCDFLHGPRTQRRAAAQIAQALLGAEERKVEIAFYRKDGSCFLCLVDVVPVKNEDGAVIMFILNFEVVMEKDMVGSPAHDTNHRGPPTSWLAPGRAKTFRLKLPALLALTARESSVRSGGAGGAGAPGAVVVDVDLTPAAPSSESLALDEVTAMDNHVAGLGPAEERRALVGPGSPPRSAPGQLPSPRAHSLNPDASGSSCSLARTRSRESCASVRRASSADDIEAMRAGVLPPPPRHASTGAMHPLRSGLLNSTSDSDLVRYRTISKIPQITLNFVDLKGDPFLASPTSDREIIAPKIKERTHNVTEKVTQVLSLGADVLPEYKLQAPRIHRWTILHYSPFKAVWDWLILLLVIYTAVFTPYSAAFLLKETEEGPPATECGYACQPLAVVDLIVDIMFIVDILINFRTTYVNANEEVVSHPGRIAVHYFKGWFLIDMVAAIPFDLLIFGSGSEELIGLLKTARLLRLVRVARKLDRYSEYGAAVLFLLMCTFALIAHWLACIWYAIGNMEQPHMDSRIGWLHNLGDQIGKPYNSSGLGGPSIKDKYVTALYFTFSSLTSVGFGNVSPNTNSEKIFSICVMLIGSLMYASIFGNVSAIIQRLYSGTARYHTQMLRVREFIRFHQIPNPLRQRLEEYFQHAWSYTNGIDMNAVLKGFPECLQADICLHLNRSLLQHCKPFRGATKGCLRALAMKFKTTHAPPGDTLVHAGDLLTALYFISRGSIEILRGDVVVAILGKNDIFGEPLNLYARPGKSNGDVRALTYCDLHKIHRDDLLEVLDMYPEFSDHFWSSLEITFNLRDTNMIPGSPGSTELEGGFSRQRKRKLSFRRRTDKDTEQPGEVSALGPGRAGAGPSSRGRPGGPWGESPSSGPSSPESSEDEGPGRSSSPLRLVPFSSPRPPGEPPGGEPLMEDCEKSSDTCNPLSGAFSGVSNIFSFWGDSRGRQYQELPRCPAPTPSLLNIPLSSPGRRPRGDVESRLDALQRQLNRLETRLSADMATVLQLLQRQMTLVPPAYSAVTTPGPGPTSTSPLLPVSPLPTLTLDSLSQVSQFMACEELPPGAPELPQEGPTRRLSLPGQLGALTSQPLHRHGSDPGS
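U2OS cells transduced with wild-type KCNH2 virus are loaded with FluxOr dye for 45 min, and thallium flux is measured in kinetic reads before and after stimulation buffer. Rate constants are normalized to DMSO controls.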
PLK1 PBD inh = inhibitors of human PLK1 polo-box domain binding | 360,000 tested, 2.8% active | P53350 | Potency, µM, actives largely listed as inhibitors | Plk1 PBD binding of FITC phosphopeptide, fluorescence polarization; note: series mostly up to about 57 µM; nearly all actives have a fitted effect of over 65% in size
Numbers stand for hits; n = inactive; u = inconclusive; x = no result given; ! = repeats disagree; [ ] = dose if it differs, or a comment. Unless noted, calls come from the whole dose curve; as a rule, active = well fitted curve in the direction sought with a large enough effect; inconclusive = small, poorly fitted or top-dose-only effect, or another doubt; inactive = no such curve, though single readings can be large; an effect the other way counts as inactive or inconclusive.

SMILES | MBNL1 CUG block | CBFb RUNX1 block | KCNH2 3.1 inh | VDR inh | hERG WT inh | PLK1 PBD inh
C[N+]1(CC(=O)OCCCC2CCCCC2)CCCC1 | n | n | n | n | n | 30µM
CCCN1C(=O)/C(=C/c2ccc(N3CCCC3)c(C)c2)NC1=S | u | n | u | n | n | n
COc1ccc(-c2noc(CCC(=O)NCCCN3CCC(Cc4ccccc4)CC3)n2)cc1 | n | n | -103 | n | u | n
O=C1Nc2ccccc2/C1=C/c1ccc([N+](=O)[O-])cc1 | n | x | n | n | n | n
O=C(O)c1ccc(Cl)c(S(=O)(=O)N(Cc2ccccc2)c2ccc(Cl)cc2)c1 | n | x | n | n | n | 29.9µM
Cc1ccc(NC(=O)CN2C(=O)S/C(=C\c3cccn3-c3cccc(C(=O)O)c3)C2=O)c(C)c1 | n | n | n | n | n | 24µM
c1cncc(-c2nn3c(Cn4cnc5ccccc54)nnc3s2)c1 | n | n | n | n | n | 4.7µM
O=C(CCSCc1cnn(-c2ccccc2)c1-n1cccc1)NCc1ccccc1F | x | x | x | n | x | x
COc1cccc(C(=O)c2sc(Nc3ccc(C)cc3C)c(S(=O)(=O)c3ccccc3)c2N)c1 | x | x | x | n | x | x
CC(=O)OCc1c(C(F)(F)F)nn(C)c1Oc1ccccc1 | u | n | n | n | n | n
CC(C)CCC[C@@H](C)[C@H]1CC[C@H]2[C@@H]3CC=C4CC(O)CC[C@]4(C)[C@H]3CC[C@]12C (stereo partly specified) | x | n | x | u | x | x
OCCN1CCN(c2nc(-c3ccccc3)c3cc(Cl)ccc3n2)CC1 | n | n | -99.1 | n | n | n
COc1ccc2c(c1OC)C(=O)OC2c1ccc(O)cc1 (stereo unspecified) | x | x | x | n | x | x
CCc1cccc(CC)c1NC(=O)/C(C#N)=C/c1ccccc1C(F)(F)F | n | n | n | 50.1µM | n | n
O=C(CCN1CCCCC1)Nc1ccc(Br)cc1 | n | n | n | n | n | u
Cc1ccc(N2CC(C(=O)OCC(=O)c3c(N)n(CC(C)C)c(=O)n(C)c3=O)CC2=O)cc1 (stereo unspecified) | x | x | n | n | n | n
Cc1ccc(CNC(=O)CSc2nc3ccccc3[nH]2)cc1 | n | x | n | n | n | n
O=C(Oc1ccc(=O)n(-c2ccccc2)n1)c1ccc(Cl)cc1 | n | n | n | n | n | u
O=C(O)CCc1ccc(-c2ccccc2)o1 | n | n | n | 20µM | n | u
CCOC(=O)C1=C(C)NC(=S)NC1c1ccc(-c2cccc(Cl)c2C)o1 (stereo unspecified) | n | n | n | 79.4µM | n | u
NC(=S)c1ccc[n+]([O-])c1 | x | x | n | 50µM | n | 19µM
C=C1CCC2[C@](C)(CO)[C@H](O)CC[C@@]2(C)[C@@H]1C/C=C1/C(=O)OC[C@H]1O (stereo partly specified) | x | n | x | n | x | x
COC(=O)Nc1sc2c(c1C(N)=O)CCCCCC2 | n | n | n | u | n | 13.4µM
CCn1nc(C)c(CNC(=O)CCc2nnc(Cc3c[nH]c4ccccc34)o2)c1C | n | n | n | n | n | n
COc1ccc(NC(=S)NNS(=O)(=O)c2ccc3ccccc3c2)c(OC)c1 | n | n | n | u | n | 30µM
SMILES | MBNL1 CUG block | CBFb RUNX1 block | KCNH2 3.1 inh | VDR inh | hERG WT inh | PLK1 PBD inh
CCCC(=O)NC(c1ccccc1Cl)c1ccc2cccnc2c1O (stereo unspecified) | n | x | -97 | n | n | n
O=C(NC(=S)N1CCCCC1CO)c1cccs1 (stereo unspecified) | x | x | n | u | n | 21.2µM
Cc1ccc(CNC(=O)Cc2ccc(-n3cccc3)cc2)cc1 | n | n | n | n | n | n
NC(=O)c1cc(S(=O)(=O)NCc2cccs2)cs1 | n | x | -70 | n | n | n
COc1cccc(CN2CCN(C(=O)Nc3ccc([N+](=O)[O-])cc3)CC2)c1 | u | n | n | n | n | n
COc1ccc(-c2noc(CCC(=O)NCCCN3CCN(c4ccc(F)cc4)CC3)n2)cc1 | n | n | n | n | n | n
O=C(O)CSc1nc2ccccc2c(=O)[nH]1 | n | n | n | n | n | n
O=C(O)c1ccc2[nH]c3c(c2c1)CSCC3 | n | n | n | 45µM | n | u
CCC(CC)c1nnc(NC(=O)c2nc3nc(C)cc(C)n3n2)s1 | n | n | -109.8 | n | n | n
CC(C)[C@H](NS(=O)(=O)c1ccc2c(c1)OCCO2)C(=O)OCC(=O)Nc1cc(Cl)ccc1Cl | n | n | n | 79.4µM | n | 29.9µM
CCOc1ccc(C=NNc2ccc(S(=O)(=O)Nc3ccccc3C(=O)O)cc2[N+](=O)[O-])cc1 | x | x | n | n | n | 19µM
Cc1ccc(CNC(=O)c2nc(-c3ccc(Cl)cc3)n3c2CCCCC3)cc1 | x | x | x | n | x | x
Cc1cccc(N2C(N)=NC(N)=NC23CCCCC3)c1 | n | n | n | n | n | 2.7µM
Cc1ccccc1N=C1NC(=O)/C(=C/c2cccnc2)S1 | n | n | n | n | n | n
Cc1[nH]c(=O)[nH]c(=O)c1S(=O)(=O)N1CCC(C(=O)NC(C)c2ccccc2)CC1 (stereo unspecified) | n | n | n | n | n | 34µM
CCC(=O)Nc1ccc(-c2nn3c(C)nnc3s2)cc1C | n | n | -115 | n | n | n
COc1cc(/C=C2\N=C(C)OC2=O)cc(OC)c1OC | n | x | n | 39.8µM | n | n
Cc1[nH]c2ccccc2c1/C=C(\C#N)C(=O)NCc1ccccc1 | n | n | n | n | n | n
CCOCCc1nnc(NC(=O)c2cc(OC)c(OC)c(OC)c2)s1 | n | n | n | n | n | n
COC(=O)c1ccc(NC2=CC(=O)CC(C)(C)C2)cc1 | n | n | n | n | n | 3.4µM
COC(=O)c1ccccc1NC(=O)c1cc(=O)c2ccc(C)c(C)c2o1 | x | x | x | n | x | x
CC(C)C[C@@H](CNCC(=O)[C@H](CC(C)C)NC(=O)c1[nH]cnc1C(=O)N[C@@H](C)CN)NC(=O)c1nc[nH]c1C(=O)N[C@@H](CC(C)C)C(=O)O | x | x | n | u | n | 27µM
CC(C)(C)Cc1nnc(NC(=O)c2ccc3c(c2)OCO3)s1 | n | x | n | u | n | 15µM
CN(C)Cc1c(C(=O)N/N=C/c2ccco2)nnn1-c1nonc1N | u | x | n | n | n | n
COc1ccc(/C(C)=N/NC(=O)c2ccccc2OCc2ccccc2)c(OC)c1 | n | n | n | u | n | 18.9µM
SMILES | MBNL1 CUG block | CBFb RUNX1 block | KCNH2 3.1 inh | VDR inh | hERG WT inh | PLK1 PBD inh
O=C1C=CC(=O)c2c(O)c(Cl)c(Cl)c(O)c21 | x | x | x | 4.47µM | x | x
Cc1ccc(C(c2c(C)[nH][nH]c2=O)c2c(C)[nH][nH]c2=O)cc1 | n | x | n | u | n | 27µM
CC(C)C1N=C(c2ccc3c(c2)OCO3)CC(c2ccccc2O)N1 (stereo unspecified) | n | n | n | 79µM | n | n
Cc1ccc(-c2cnc(C3CC3)o2)cc1S(=O)(=O)Nc1ccc(F)cc1Cl | x | x | x | n | x | x
CC1(C)Cc2c(sc3ncn(N)c(=N)c23)CO1 | n | n | n | n | n | n
COc1ccc(C(=O)N2CC(=O)Nc3ccc(F)cc3C2c2ccc(F)cc2)c(OC)c1 (stereo unspecified) | x | x | x | n | x | x
Nc1c(C(=O)NCc2ccccc2)sc2nc(N3CCOCC3)c3c(c12)CCCC3 | n | n | -72 | n | n | n
